Consider 56 compounds from ChEMBL document CHEMBL4513216, “Probing the Open Global Health Chemical Diversity Library for Multistage-Active Starting Points for Next-Generation Antimalarials” (ACS Infect Dis, 2020).

In all, about 69,000 compounds went through this assay and about 8,600 (12%) showed an effect of 50% or more. The list comes from a sample in which strong results are over-represented; it also holds similar structures and randomly drawn compounds.

For this test, the system named is Plasmodium berghei. Kind of test: Screen against P. berghei liver stage (PbLuc), transformed with Luciferase, at 10uM. As to conditions: tested at 10 uM. Type of test: functional, HepG2.
For `CN(C)C(=O)c1cnc2n1CCN(Cc1ccncc1)C2`, the INHIBITION turned out to be 24.1%.

For `CCOC(=O)COc1cccc(NC(=O)C2COCCO2)c1` (stereo unspecified), the INHIBITION is 8.24%.

Consider `CCc1nccn1CC(=O)Nc1cccc(N2CCCC2)c1`, for which the INHIBITION came to 74.55%.

With `Cc1cccc(CN2CCS(=O)(=O)[C@@H]3CCN(C(=O)C4CC4)CC[C@@H]32)n1`, the INHIBITION is on record as 34.9%.

In the case of `O=C(NCc1noc(C2CCCO2)n1)c1cn2ccsc2n1` (stereo unspecified), the INHIBITION stood at 25.9%.

Regarding `CC(NCCn1cccn1)c1cc(F)ccc1F` (stereo unspecified), the INHIBITION is recorded as 53.8%.

As to `O=C(CCn1ccccc1=O)Nc1ccc(C(=O)O)cc1`, the INHIBITION is 12.7%.

On to `CN(C)C(=O)NCc1ncn2c1CN(Cc1ccco1)CCC2`, for which the INHIBITION is given as 28.2%.

`O=C(Cc1ccsc1)N1CCCC(CNS(=O)(=O)Cc2ccccc2)C1` (stereo unspecified): the INHIBITION is reported as 34.6%.

Regarding `COC(=O)C(CNC(=O)Nc1nncs1)Cc1ccc(O)cc1` (stereo unspecified), the INHIBITION is 51%.

Regarding `CNS(=O)(=O)c1ccc(CN2CCCN(CC(C)C)CC2)cc1`, the INHIBITION is 34.1%.

As to `O=C(Cc1ccc(F)cc1Cl)N[C@@H]1CCNC[C@H]1O`, the INHIBITION amounted to 4.59%.

In the case of `COC(=O)CCC(=O)N1CCc2nc(C(=O)N(C)C)sc2CC1`, the INHIBITION worked out at 79.2%.

With `Fc1cccc(NCc2ncc[nH]2)c1`, the INHIBITION is on record as 10.3%.

Take `COc1ccc(C)cc1NC(=O)CNc1ccn(CC(N)=O)n1`: the INHIBITION is -41.6%.

For `CCN(CC1CCOC1)C(=O)c1cnc2onc(C)c2c1` (stereo unspecified), the INHIBITION is on record as 34.15%.

`CCOc1ccccc1C(=O)NCCc1ccoc1`: the INHIBITION is listed as 32.4%.

On to `Cc1ncsc1CCC(=O)N1CCn2cccc2C1c1cccnc1` (stereo unspecified), for which the INHIBITION stood at 59.1%.

As to `CNC(=O)CCS(=O)(=O)Cc1cc(Cl)c2c(c1)OCCCO2`, the INHIBITION is -11.4%.

On to `Cc1cccc(NC(=O)c2sc(C)nc2C)n1`, for which the INHIBITION amounted to -9.57%.

Take `Fc1cnc(N2CCCC3(CCN(Cc4nccs4)C3)C2)nc1` (stereo unspecified): the INHIBITION stood at 55.5%.

For the compound `O=C(c1cnn(-c2ccccc2)n1)N1CCCC(n2cccn2)C1` (stereo unspecified), the INHIBITION came to 33.8%.

As for `COc1cccc(CC2CCCN2CC(N)=O)c1` (stereo unspecified), the INHIBITION amounted to 35%.

`CN(Cc1cn2c(n1)CN(C(=O)c1ccc[nH]1)CC2)Cc1ccco1`: the INHIBITION turned out to be 7.31%.

For `CCc1nc(CN(C)C2CCN(Cc3nnc(C4CCC4)o3)C2)no1` (stereo unspecified), the INHIBITION stood at 21.5%.

For the compound `Cc1nc(CN2CCC(NS(C)(=O)=O)CC2)co1`, the INHIBITION was determined as 34%.

On to `CC(C(=O)N1CCCC1)n1nc(-c2cccs2)cc(N)c1=O` (stereo unspecified), for which the INHIBITION was determined as 11.8%.

Take `COc1ccc(OC)c(CN2CCN(Cc3cscn3)CC2)c1`: the INHIBITION is 1.06%.

Consider `CCCS(=O)(=O)N1CCC2(CN(c3ccccc3)C(=O)CN2C)C1` (stereo unspecified), for which the INHIBITION worked out at 41.2%.

As for `CC(NCc1cnc(C2CCC2)s1)c1ccccc1-n1cccn1` (stereo unspecified), the INHIBITION was found to be 11.9%.

For the compound `COc1ccccc1OCC(=O)NCC(C)(O)C1CC1` (stereo unspecified), the INHIBITION turned out to be -3.51%.

As for `Cc1cc(NC(=O)CNC(C)(C)c2nc(C)c(C)s2)no1`, the INHIBITION turned out to be 26.6%.

As to `O=C(Cn1ccc2ccccc21)Nc1cc(N2CCCC2)ncn1`, the INHIBITION is given as 27.5%.

Regarding `O=C(COC[C@@]12CCC[C@@H]1CN(C1CCCC1)C2)N1CCCC1`, the INHIBITION is on record as 34.9%.

In the case of `CC(C)(C)c1nc(CN(Cc2cccs2)CC2CCCO2)no1` (stereo unspecified), the INHIBITION was determined as 11.2%.

Regarding `Cc1nn(C)c2nc(C(C)C)cc(C(=O)Nc3n[nH]c(C4CC4)n3)c12`, the INHIBITION is reported as 45.3%.

Take `CN(C)c1nc(N)nc(CN2CCC(c3nc4ccccc4o3)CC2)n1`: the INHIBITION is given as 45.4%.

Take `Cc1ncsc1CN(Cc1ccccc1)Cc1ncc[nH]1`: the INHIBITION turned out to be 46.6%.

For `CCN(C)c1ncnc2c1CCN(c1ccc(C)nn1)CC2`, the INHIBITION stood at 39.4%.

On to `CCn1cnnc1C1CCN(C(=O)c2cc3c(s2)CCC3)CC1`, for which the INHIBITION was 61.3%.

`Cc1cccc(CN2CCc3ncnc(C4CC4)c3CC2)n1`: the INHIBITION is reported as -27.4%.

`OCC1(CCOc2ccccc2)CCN(c2ccc(Cl)cn2)CC1`: the INHIBITION is recorded as 32.2%.

Regarding `CN(Cc1ccc(C(N)=O)cc1)c1ccc(C(F)(F)F)cn1`, the INHIBITION came out at 1.79%.

Take `CC1N(c2cnn(C)c2)C(=O)COC12CCN(c1ncccn1)CC2` (stereo unspecified): the INHIBITION is 58.3%.

`Cc1c(Br)cccc1C(=O)NCCC1CCCNC1` (stereo unspecified): the INHIBITION worked out at 28.6%.

In the case of `CCCS(=O)(=O)NCc1cccnc1Oc1ccc(C)nc1`, the INHIBITION is recorded as 1.93%.

Regarding `O=C(CCc1ccccc1Cl)NS(=O)(=O)c1ccc2c(c1)OCCO2`, the INHIBITION came to -19.265%.

Turning to `NC(=O)c1ccnc(N2CCN(Cc3ccc(F)cc3Cl)CC2)c1`, the INHIBITION was determined as 83.2%.

Take `CCN1CCOC(CNCc2ccccc2OCC(=O)N(C)C)C1` (stereo unspecified): the INHIBITION is listed as 12.8%.

With `COc1cc(N2CCC3(CCN(C(=O)c4cccnc4)CC3)C2)ncn1`, the INHIBITION amounted to -3.77%.

As to `CN1CCCc2cc(CNC(=O)c3ccncc3)ccc21`, the INHIBITION is 63.9%.

On to `CCn1c(C)nnc1SCCNc1nc(C)ncc1S(C)(=O)=O`, for which the INHIBITION is on record as -22.4%.

Take `CCN1CCC(c2nc3ccc(NC4CCC4)cn3n2)CC1`: the INHIBITION amounted to 46.6%.

`CCn1cnnc1CNC(=O)NCC(C(C)C)N1CCOCC1` (stereo unspecified): the INHIBITION stood at 56.8%.

On to `O=C(c1ccc[nH]1)N1Cc2nccn2CC(COc2cccnc2)C1` (stereo unspecified), for which the INHIBITION was determined as 3.58%.

Consider `CC(C)c1nc(C2CCCN(C(=O)c3ccc(N(C)C)nn3)C2)no1` (stereo unspecified), for which the INHIBITION amounted to 30.3%.
